Assay outcomes (PubChem)
D1 agonist = human D1 receptor agonism; P21728; HEK293 T-REx D1 cells, calcium flux, agonist mode; activation, % at 2 µM; 360,000 compounds, 1% hits; AID 504660; further: 0% is about no effect
Target sequence (P21728 whole entry, looked up): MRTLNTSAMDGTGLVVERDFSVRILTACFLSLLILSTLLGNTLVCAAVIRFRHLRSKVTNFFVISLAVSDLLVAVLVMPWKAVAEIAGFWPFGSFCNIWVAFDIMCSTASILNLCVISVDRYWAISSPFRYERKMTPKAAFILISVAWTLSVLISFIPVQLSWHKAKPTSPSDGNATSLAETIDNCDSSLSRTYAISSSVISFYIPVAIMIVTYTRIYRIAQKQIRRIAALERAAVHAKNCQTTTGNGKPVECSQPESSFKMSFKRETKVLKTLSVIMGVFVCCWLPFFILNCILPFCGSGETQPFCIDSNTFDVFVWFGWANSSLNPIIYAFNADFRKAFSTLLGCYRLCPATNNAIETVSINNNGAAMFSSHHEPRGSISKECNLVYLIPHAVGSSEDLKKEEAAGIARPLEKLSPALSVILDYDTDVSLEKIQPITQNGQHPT
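Agonism was scored from calcium flux recorded over 180 s (1 read/s) after pintool compound addition, following a 10-cycle baseline. Cells were inducible force-coupled HEK293 TREx D1, plated overnight at 30 C and loaded with no-wash calcium dye.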
D1 PAM = human D1 dopamine receptor positive modulation; AID 504651; 360,000 compounds, 0.036% hits; potentiation, % at 10 µM; P21728; HEK293 TREx D1 cells, calcium flux, dopamine EC20 potentiation; in the data active means potentiation above about 30%; further: 0% is about no effect
D1 antag = antagonists of human D1 dopamine receptor | P21728 | HEK293 TREx D1 cells, calcium flux, dopamine EC80; stronger effect = lower value | activity change, negative = inhibition, % at 10 µM | 360,000 compounds, 3.2% hits | AID 504652; in the data active means activity change below about -30%; further: on the % scale 0 is the no-effect control and ±100 the full control effect
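Antagonism measured as reduced calcium response to an EC80 dopamine addition following 180 s compound pre-read; cells were inducible HEK293 Trex D1 plated overnight at 30 C, read kinetically at 1 cycle/sec.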
TRHR enhancer = TRH receptor (human) allosteric enhancement | enhancement, % at 2 µM | AID 493056 | TRHR cells, fluo-8 calcium fluorescence, EC20 TRH enhancement | 360,000 compounds, 0.66% hits; in the data active means enhancement above about 30%; further: 0% is about no effect
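Enhancer read-out: after compound pinning and an initial kinetic agonist-mode read, an EC20 of TRH (10 nM final) was injected and fluo-8 calcium signal (Ex 480/Em 530) followed at 1 s/cycle for 100 cycles in TRHR-expressing cells.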
TRHR agonist = agonists of human TRH receptor | P34981 | TRHR cells, calcium flux fluo-8, FDSS agonist mode | activation, % at 2 µM | 360,000 compounds, 0.18% hits | AID 493084; further: 0% is about no effect
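Agonist-mode FDSS calcium read (Ex 480/Em 530, 1 s cycles) in 1536-well TRHR cells with fluo-8 dye, after 10-cycle baseline and 23 nL compound addition; TRH at EC20 (10 nM final) added afterwards for the enhancer phase.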
* = called active by the depositor; nt = not tested or not shown; ! = a repeat was not active. The list is not random: actives were taken first. Their share in the collection is about 4.7%. Unless noted, no stated cut-off is given here; in the data, active means activation above about 30%; inactive means the rest.

SMILES | D1 agonist | D1 PAM | D1 antag | TRHR enhancer | TRHR agonist
Cc1ccc(C(=O)Nc2cc(C(F)(F)F)ccc2-n2cncn2)o1 | 1 | -7 | 6 | 3 | -3
Oc1ccc(COC2CCN(Cc3ccccc3)C2)c2cccnc12 (stereo unspecified) | 4 | 6 | -1 | -2 | 0
CC(NC(=O)c1cc2ccccn2n1)c1ccccc1 (stereo unspecified) | 1 | 0 | -9 | 3 | 0
C#Cc1ccc(CN2CCC(C(=O)Nc3ccc(Oc4ccccc4)nc3)CC2)cc1 | 41* | -5 | -12 | 3 | 3
CCOc1ccccc1-c1nc(CN2CCCN(C(=O)c3ccco3)CC2)c(C)o1 | -2 | -4 | -67* | 1 | -1
Cc1ccccc1C(=O)Nc1ccnn1C1CCN(Cc2ccccn2)CC1 | 2 | -2 | -6 | 4 | 0
COc1ccc(-n2c(COc3cccc4ccccc34)nnc2SCC(=O)NCc2ccco2)cc1 | 10 | -10 | -34* | -5 | -1
COc1ccc(OC)c(S(=O)(=O)N2CCC(C(=O)N3CCN(Cc4ccccc4)CC3)CC2)c1 | 5 | -4 | -3 | 3 | 0
CCCNC(=O)C1CCN(S(=O)(=O)c2ccc3c(c2)CCCN3C(C)=O)CC1 | 1 | -6 | 1 | -2 | 0
O=C(NC1CC1)C1CCN(C2CCN(C(=O)Cc3ccc4c(c3)OCO4)CC2)CC1 | 3 | -4 | 1 | -1 | 0
CC(C)n1c(NCc2ccc(Cl)cc2)nc2ccccc21 | 1 | 0 | 4 | 40* | 0
O=Cc1c[nH]c2ncccc12 | 3 | -2 | -9 | 9 | 1
O=C(N/C=C\c1ccccc1)NCc1ccc(Cl)cc1 | 3 | -2 | -31* | 0 | 0
CN(CC(=O)Nc1cccc(F)c1)C(=O)c1ccc(C(=O)c2ccccc2)cc1 | 18 | -6 | -60* | -5 | 4
Cc1cccc(N2CCN(Cc3nc(-c4ccccc4Cl)oc3C)CC2)n1 | 1 | -7 | -31* | -5 | 0
Cc1ccc(NC(=O)NC(=O)CN2C(=O)NC3(CCCCCCC3)C2=O)c(C)c1 | 0 | 0 | -12 | -3 | 0
O=S(=O)(c1ccc(N2CCC(c3ccc(Cl)cc3)=N2)cc1)N(CCO)CCO | 121* | 28 | 60 | -3 | 0
COc1cccc2cc(-c3nc4ccccc4[nH]3)c(=O)oc12 | 1 | -1 | -8 | 4 | 0
COc1ccccc1CNS(=O)(=O)c1cc(-c2cc(C)no2)ccc1C(C)C | 18 | -6 | -38* | 4 | -1
O=C(Nc1nnc(S(=O)(=O)N2CCCCCC2)s1)c1ccc(Cl)cc1 | 8 | 8 | 4 | 37*! | 1
Cc1cc(C)c2c(=O)n(CC(=O)NC3CCCC3)sc2n1 | 9 | 2 | 8 | -3 | 0
Cc1ccccc1Nc1cc(C)c2c(O)cccc2n1 | 9 | -9 | -15 | 0 | 1
O=C(CCCN1CC=C(n2c(=O)[nH]c3ccccc32)CC1)c1ccc(F)cc1 | 7 | -3 | -71* | 5 | -1
O=[N+]([O-])c1ccc(CNc2ccc(Cl)cc2)s1 | 5 | -9 | -37* | -2 | 0
CCC(=O)Nc1c(-c2ccc(C)cc2)nc2ccc(C)cn12 | -3 | 1 | 12 | 2 | 0
SMILES | D1 agonist | D1 PAM | D1 antag | TRHR enhancer | TRHR agonist
Cc1ccc(CSc2nnc(-n3c(=O)c(C#N)cc4c(=O)n5cc(C)ccc5nc43)s2)cc1 | 0 | -2 | 15 | 11 | 1
COc1cccc2oc3ccc(C#Cc4ccccn4)cc3c(=O)c12 | 4 | 3 | 23 | -6 | -1
CN1CCCN(C(=O)CC(c2ccccc2)c2ccccc2)CC1 | 0 | -4 | 8 | -1 | -1
CCOc1ccc(NC(=O)c2cc3cc4cc(OC)ccc4nc3s2)cc1 | 3 | 3 | -12 | 1 | 1
CCn1c(=O)cc(SCC(=O)NCCCN2CCC(C)CC2)c2ccccc21 | 2 | 0 | 9 | 0 | 1
O=C1CCC/C(=N/NC(=O)c2sc3ccccc3c2Cl)C1 | 81* | -10 | -5 | 4 | 39*
COc1ccc2nc(SCC(=O)N(C)CC(=O)Nc3ccc(F)cc3)[nH]c2c1 | 0 | -5 | 8 | 36* | 0
O=C(NCc1ccccc1Cl)C1CCCN1C(=O)NCc1ccccc1 (stereo unspecified) | 1 | -3 | -44* | 0 | 0
COc1cc(NC(=O)c2nnn(CC(=O)Nc3cc(C)ccc3C)c2N)cc(OC)c1 | 3 | -3 | -1 | 18 | 0
O=C(O)c1ccc(CN2C(=O)c3cccc4c([N+](=O)[O-])ccc(c34)C2=O)cc1 | 34* | -2 | 2 | -12 | 12
Cc1ccc(NC(=O)CSc2nc3nc(C)cc(C)c3c(=O)[nH]2)cc1 | 2 | -8 | -12 | 7 | 0
Cc1ccc(NC2Sc3ccccc3NC2=O)cc1Cl (stereo unspecified) | 7 | -1 | 26 | 0 | 1
CC1=C(C(=O)OC2CCCC2)C(c2ccc(F)cc2F)CC(=O)N1 (stereo unspecified) | 19 | -3 | -33* | -2 | -1
Cc1ccccc1CN1CCN(CC(=O)NCCCN2CCN(c3ccc(F)cc3)CC2)C1=O | 24 | -12 | -65* | -11 | 1
COC(=O)c1ccccc1S(=O)(=O)N1CCC(C(=O)OCc2ccc([N+](=O)[O-])cc2)CC1 | 13 | -2 | -40* | -2 | 1
COc1ccccc1N1CCN(CC(O)COCCOc2ccc(Br)cc2)CC1 (stereo unspecified) | 16 | -18 | -63* | -10 | 0
Fc1ccccc1SCc1nnc(-c2ccccc2Br)o1 | 7 | -15 | -66* | 7 | -1
COc1ccccc1N1CCN(C(c2cccs2)C(C)NC(=O)C(=O)N2CCOCC2)CC1 (stereo unspecified) | 5 | 2 | 2 | -1 | 1
CCC(C)NCCCOc1ccc([N+](=O)[O-])cc1 (stereo unspecified) | 7 | -7 | -7 | 2 | -1
CCOC(=O)C(=O)Nc1ccc(Oc2ccccc2)cc1 | 1 | -8 | -33* | -10 | -1
Cc1ccccc1NC(=O)C(Cc1ccccc1)N1Cc2ccccc2C1=O (stereo unspecified) | 2 | 2 | 4 | -6 | 0
NS(=O)(=O)c1ccc(CCNC(=O)c2ccc(CS(=O)(=O)c3ccc(Br)cc3)o2)cc1 | 6 | 3 | 6 | -2 | 0
O=C(NC1CCN(Cc2ccc3ccccc3c2)CC1)c1ccccc1 | 16 | -7 | 2 | -6 | 1
CCc1nc(SCC(=O)N2CCOCC2)c2c(=O)n(C)c(=O)n(C)c2n1 | 4 | 0 | -4 | 5 | -2
O=C(CC1C(=O)NCCN1Cc1ccccn1)NCCc1ccccc1F (stereo unspecified) | 1 | 1 | -3 | -3 | 1
C=CCN1C2CCCC1CC(NC(=O)Nc1cc(C)cc(C)c1)C2 (stereo unspecified) | 5 | -6 | -7 | -1 | 0
COc1ccc(CNc2nc(-c3cccnc3)nn2S(C)(=O)=O)cc1 | 4 | -2 | -31* | -6 | -1
Cc1ccc(OC(C)C(=O)Nc2ccc(S(=O)(=O)N3CCOCC3)cc2)cc1 (stereo unspecified) | 39* | 2 | 1 | 2 | 4
